Reference: PubChem BioAssay
Several values for one entry are separate records, joined by “and”; a condition that tells them apart may be missing. Identical values can stand only once. Activity calls are given as the source filed them.

Columns and labels:
Albumin (Bos taurus) = Albumin (Bos taurus) (UniProt P02769); test: bovine serum albumin binders on microarray, profiling panel, artefact control for SMM control protein annotation, biochemical, small-molecule microarray, Alexa647 label, 635/667 nm fluorescence (AID 1118); conditions: BSA-A647 binding, fluorescence 635 nm, higher = more signal;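 further: score merges 667 nm emission intensity and signal-to-noise per printed compound spot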
[1] = small-molecule microarray binders of probe aXIP, primary screen, biochemical, NeuroSMM set, 635/667 nm fluorescence (AID 1119); conditions: higher = more signal, called active from +8 up or from −8 down;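 further: probe is the protein aXip251-270 applied at 1 µg/mL to compound-printed slides; binding of probe to printed compounds measured as 667 nm fluorescence plus signal to noise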
[2] = small-molecule binders of probe aNOTCH3, primary screen, biochemical, small-molecule microarray, 635/667 nm fluorescence (AID 1120); conditions: higher = more signal;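 further: probe is a biotin-tagged antibody raised against NOTCH3 rather than NOTCH3 protein; score merges spot fluorescence near 667 nm with spot signal to noise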
[3] = small-molecule binders of probe aNOTCH2, primary screen, biochemical, small-molecule microarray, 635/667 nm fluorescence (AID 1121); conditions: higher = more signal;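 further: score merges feature fluorescence read at 667 nm with its signal to noise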
[4] = biological target: Carbonic anhydrase 2 (Homo sapiens) (UniProt P00918); test: CAII small-molecule binders, profiling panel, biochemical, small-molecule microarray, Alexa647-labelled CAII (AID 1122); conditions: CAII-A647 binding fluorescence, higher = more signal
[5] = COS7 lysate on small-molecule microarray, probe aHis, 635 nm (AID 1123); conditions: COS7 cell lysate, fluorescence, higher = more signal;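 further: z-score combines 667nm fluorescence intensity with signal-to-noise per printed compound spot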
[6] = compound binding in COS7 lysate, probe aLAP1, primary screen, cell lysate, small-molecule microarray (AID 1124); conditions: probe aLAP1, fluorescence, higher = more signal;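 further: lysate comes from COS7 cells expressing LAP1 and is applied at 0.3 µg/mL; score merges spot fluorescence near 667 nm with signal-to-noise over triplicate slides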
Sam68 (KHDRBS1) = test: Sam68 small-molecule binders, primary screen, biochemical, small-molecule microarray, 635 nm fluorescence (AID 1125); conditions: small-molecule microarray binding, higher = more signal;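 further: score merges 667 nm channel intensity with signal to noise over triplicate slides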
[7] = system: Chordin-like protein 2 (CHRDL2); test: CHRDL2 small-molecule binders, primary screen, biochemical, small-molecule microarray, 635 nm fluorescence (AID 1126); conditions: small-molecule microarray binding, fluorescence 635 nm; higher = more signal;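 further: printed compound slides probed with Chrdl2 protein at 4 µg/mL for 1 h at 4 C; score merges 667 nm emission intensity with signal to noise over three replicate slides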
[8] = biological target: Concanavalin-A (Canavalia ensiformis) (UniProt P02866); test: ConA small-molecule binders, primary screen, artefact control for SMM control protein annotation, biochemical, small-molecule microarray, Alexa647 label, 635 nm (AID 1127); conditions: ConA-A647 binding fluorescence, higher = more signal;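 further: z combines 667 nm emission intensity with signal-to-noise across three replicate slides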
Sequence of Concanavalin-A (Canavalia ensiformis) (P02866 whole entry, looked up): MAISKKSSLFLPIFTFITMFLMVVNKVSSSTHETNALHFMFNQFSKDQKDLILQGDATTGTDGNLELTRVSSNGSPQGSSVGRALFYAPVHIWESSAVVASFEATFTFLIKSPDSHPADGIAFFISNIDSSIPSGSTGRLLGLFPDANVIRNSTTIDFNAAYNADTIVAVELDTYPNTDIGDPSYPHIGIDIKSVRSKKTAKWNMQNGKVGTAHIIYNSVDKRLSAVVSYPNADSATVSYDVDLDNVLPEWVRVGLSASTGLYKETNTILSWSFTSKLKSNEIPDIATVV

Sequence of Albumin (Bos taurus) (P02769 whole entry, looked up): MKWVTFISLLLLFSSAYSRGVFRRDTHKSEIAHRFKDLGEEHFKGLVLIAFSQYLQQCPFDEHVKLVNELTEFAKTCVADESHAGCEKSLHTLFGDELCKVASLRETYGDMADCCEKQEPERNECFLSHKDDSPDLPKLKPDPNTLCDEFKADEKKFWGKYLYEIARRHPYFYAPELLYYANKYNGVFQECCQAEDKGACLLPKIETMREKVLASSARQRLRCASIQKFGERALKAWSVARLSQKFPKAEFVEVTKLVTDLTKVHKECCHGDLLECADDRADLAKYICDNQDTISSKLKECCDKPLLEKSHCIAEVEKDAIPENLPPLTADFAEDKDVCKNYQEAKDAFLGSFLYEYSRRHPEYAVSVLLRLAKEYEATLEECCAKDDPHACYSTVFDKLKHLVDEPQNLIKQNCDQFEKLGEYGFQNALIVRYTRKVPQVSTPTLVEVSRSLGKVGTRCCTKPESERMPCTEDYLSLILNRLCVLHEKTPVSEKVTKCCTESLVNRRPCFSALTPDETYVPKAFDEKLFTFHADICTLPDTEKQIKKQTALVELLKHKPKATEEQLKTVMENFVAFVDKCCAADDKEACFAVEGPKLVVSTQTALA

Compound	composite z-score (Albumin (Bos taurus))	composite Z-score [1]	composite z-score [2]	composite z-score [3]	composite z-score [4]	composite z-score [5]	composite z-score [6]	composite z-score (Sam68 (KHDRBS1))	composite z-score [7]	composite z-score [8]
Cc1cc2c(nc1C)CCCN2CC(O)CN1CCCc2nc(-c3ccc(Br)cc3)ccc21 (stereo not given)	-0.473 and 0.163	2.2 (inactive) and 4.49 (inactive)	0.569 and 0.969	0.174 and 0.519	0.492 and 0.401	0.531 and 1.25	0.741 and 0.489	1.29	0.955 and 1.08	0.975 and 1.03
C=C[C@H](C)[C@@H](O)c1ccc(OCCO)cc1	0.746 and -0.0233	-0.288 (inactive) and -0.162 (inactive)	-0.494 and -0.481	-0.238 and -0.14	0.743 and 0.6	-0.135 and -0.25	-1.16 and -0.0942	-1.42 and -0.873	-1.32 and -0.668	-1.1 and -0.494
Cc1ccc(S(=O)(=O)N[C@@H]2COC(=O)CC=C[C@@H](C)[C@@H]3C=C[C@H](O)[C@@H](COC(=O)CC=C[C@H]2C)O3)cc1	-0.311 and -0.304	-0.842 (inactive) and -0.0662 (inactive)	0.0426 and -0.161	-0.14 and -0.124	-0.0023 and 0.221	-0.348 and 0.043	0.0386 and 0.26	-0.132 and 0.293	0.711 and 0.396	-0.6 and 0.152
C=CC[C@H](O)c1ccc(OCCO)cc1	0.787 and -0.0212	-0.745 (inactive) and 0.156 (inactive)	-0.382 and -0.319	-0.169 and -0.296	0.725 and 0.843	-0.263 and -1.45	-0.22 and -0.782	-0.769 and -2.69	-0.978 and 0.193	-1.3 and -1.2
COC(=O)C1=C2N(Cc3ccccc3)C(C)=C(C(=O)OC)[C@@H](c3ccccc3)N2C(=O)[C@](O)(C(=O)OC)C1	0.514 and -0.0136	0.606 (inactive) and 0.656 (inactive)	0.0349 and -0.063	-0.171 and -0.0476	0.416 and -0.0902	0.877 and -0.0061	-0.109 and 0.809	0.776 and 0.133	0.392 and 0.77	0.712 and -0.0245
COC(=O)C1=C(C)N(Cc2ccccc2)[C@]23O[C@](C(=O)OC)(C(=O)N2[C@@H]1c1ccccc1)[C@@H](c1ccccc1)[C@@H]3C(=O)c1ccccc1	0.711 and -0.334	-0.0461 (inactive) and 0.0162 (inactive)	-0.0111 and -0.0048	-0.119 and -0.0974	0.179 and 0.178	0.49 and 0.258	0.315 and -0.144	0.661 and -0.776	0.189 and 0.843	0.675 and 0.142
COC(=O)C1=C(C)N(Cc2ccccc2)C2=C(C(C)=O)C[C@@](O)(C(=O)OC)C(=O)N2[C@@H]1c1ccccc1	0.838 and 0.336	0.397 (inactive) and 0.38 (inactive)	-0.0895 and 0.0597	-0.0921 and -0.118	0.84 and 0.766	0.463 and -0.221	0.0922 and -0.421	1.24 and -0.523	0.571 and 0.377	-0.0847 and -0.495
CC(C)=NOC[C@@H](O)COCc1ccco1	-0.206	1.56 (inactive)	-0.0328	-0.132	-0.637	-0.115	-0.353	-2.3	0.397	-0.703
C=CCN(C(=O)C(c1cccs1)N(CCOCCO)C(=O)/C=C\C(=O)O)C(C)(C)C (stereo not given)	-0.503 and -0.823	-0.48 (inactive) and -0.0662 (inactive)	-0.387 and -0.349	-0.148 and -0.126	0.847 and 0.9	-0.851 and 0.606	-0.957 and 0.0378	-1.33 and -0.246	-2.31 and -1.58	-1.4 and -1.67
C=CCN(CCCC)C(=O)C1N(C(C)(C)CO)C(=O)C2C(C(=O)O)C3C=CC21O3 (stereo not given)	-0.0353 and -0.347	-0.726 (inactive) and -1.17 (inactive)	-0.589 and -0.497	-0.161 and 0.544	0.909 and 0.619	0.12 and -0.103	-0.2 and -0.226	-1.62 and -1.72	-3.25 and -1.75	-1.25 and -2.32
CC(C)[Si]1(C(C)C)OCc2cc(C3CC3)nc(CCc3ccccc3)c21	-0.367 and -0.0511	-0.145 (inactive) and -0.387 (inactive)	-0.0716 and -0.135	-0.155 and -0.176	-0.344 and 0.027	-0.416 and 0.368	-0.0371 and -0.455	-0.636 and 0.47	0.32 and 0.195	0.211 and 0.513
C=CCN(C(=O)C1N(CCOCCO)C(=O)C2C(C(=O)O)C3C=CC21O3)c1ccc(OC)cc1 (stereo not given)	-0.0638 and -1.17	-0.598 (inactive) and -0.613 (inactive)	-0.421 and -0.459	-0.211 and -0.143	0.797 and 0.959	-0.39 and 0.89	1.39 and 0.112	-1.5 and -2.25	-2.17 and -3.32	-2.82 and -1.96
COC(=O)[C@H](C)NC(=O)CCC1CC(OC(=O)NCCc2ccc(F)cc2)CC2(CCCC(COC(=O)NCCCN3CCCC3=O)O2)O1 (stereo not given in full)	0.171	2.06 (inactive)	0.0159	0.666	0.194	0.275	0.0736	1.3	0.407	1.07
CO[C@@H]1COC(=O)CC=C[C@H](C)COC(=O)[C@H](C)NC(=O)CC=C[C@H]1C	-1.02	0.332 (inactive)	-0.1	-0.164	-0.427	-0.448	-0.235	0.548	1.06	0.161
C=CCN(CCCC)C(=O)C(c1cccs1)N(C(=O)/C=C\C(=O)O)c1c(Cl)cccc1CO (stereo not given)	-0.854 and -0.198	-0.089 (inactive) and 0.339 (inactive)	-0.589 and -0.431	-0.162 and -0.147	-0.3 and 0.0384	-0.99 and -0.632	-0.307 and 0.993	-0.843 and -1.73	-4.02 and -2.94	-3.43 and -2.5
C=C[C@@H](C)[C@@H](O)c1ccc(O)c2ccccc12	-0.154 and -0.436	-0.014 (inactive) and 0.196 (inactive)	-0.413 and -0.52	-0.232 and -0.193	0.0119 and 0.72	-0.024 and 0.351	-0.237 and -0.0579	-0.785 and -0.587	-0.0684 and 0.351	-0.419 and -0.81
